Among all 290,000 compounds or so, about 570 (0.2%) were called active. About 1% were inconclusive and are not listed. Rule as the data show it: active = inhibition mostly above about 51% (no sharp cut-off); inconclusive = no clear call, values can overlap the other calls; inactive = mostly below about 53%. Only a selection was taken, and actives are over-represented in it overall.
Molecular target: Voltage-dependent N-type calcium channel subunit alpha-1B (Homo sapiens) (UniProt Q00975)
Test: inhibitors of Mint1-CaV2.2 protein interaction, biochemical, HTRF (AID 2073)
Conditions: at 20 µM, stronger effect = higher value

Voltage-dependent N-type calcium channel subunit alpha-1B (Homo sapiens), sequence (Q00975 whole entry, looked up): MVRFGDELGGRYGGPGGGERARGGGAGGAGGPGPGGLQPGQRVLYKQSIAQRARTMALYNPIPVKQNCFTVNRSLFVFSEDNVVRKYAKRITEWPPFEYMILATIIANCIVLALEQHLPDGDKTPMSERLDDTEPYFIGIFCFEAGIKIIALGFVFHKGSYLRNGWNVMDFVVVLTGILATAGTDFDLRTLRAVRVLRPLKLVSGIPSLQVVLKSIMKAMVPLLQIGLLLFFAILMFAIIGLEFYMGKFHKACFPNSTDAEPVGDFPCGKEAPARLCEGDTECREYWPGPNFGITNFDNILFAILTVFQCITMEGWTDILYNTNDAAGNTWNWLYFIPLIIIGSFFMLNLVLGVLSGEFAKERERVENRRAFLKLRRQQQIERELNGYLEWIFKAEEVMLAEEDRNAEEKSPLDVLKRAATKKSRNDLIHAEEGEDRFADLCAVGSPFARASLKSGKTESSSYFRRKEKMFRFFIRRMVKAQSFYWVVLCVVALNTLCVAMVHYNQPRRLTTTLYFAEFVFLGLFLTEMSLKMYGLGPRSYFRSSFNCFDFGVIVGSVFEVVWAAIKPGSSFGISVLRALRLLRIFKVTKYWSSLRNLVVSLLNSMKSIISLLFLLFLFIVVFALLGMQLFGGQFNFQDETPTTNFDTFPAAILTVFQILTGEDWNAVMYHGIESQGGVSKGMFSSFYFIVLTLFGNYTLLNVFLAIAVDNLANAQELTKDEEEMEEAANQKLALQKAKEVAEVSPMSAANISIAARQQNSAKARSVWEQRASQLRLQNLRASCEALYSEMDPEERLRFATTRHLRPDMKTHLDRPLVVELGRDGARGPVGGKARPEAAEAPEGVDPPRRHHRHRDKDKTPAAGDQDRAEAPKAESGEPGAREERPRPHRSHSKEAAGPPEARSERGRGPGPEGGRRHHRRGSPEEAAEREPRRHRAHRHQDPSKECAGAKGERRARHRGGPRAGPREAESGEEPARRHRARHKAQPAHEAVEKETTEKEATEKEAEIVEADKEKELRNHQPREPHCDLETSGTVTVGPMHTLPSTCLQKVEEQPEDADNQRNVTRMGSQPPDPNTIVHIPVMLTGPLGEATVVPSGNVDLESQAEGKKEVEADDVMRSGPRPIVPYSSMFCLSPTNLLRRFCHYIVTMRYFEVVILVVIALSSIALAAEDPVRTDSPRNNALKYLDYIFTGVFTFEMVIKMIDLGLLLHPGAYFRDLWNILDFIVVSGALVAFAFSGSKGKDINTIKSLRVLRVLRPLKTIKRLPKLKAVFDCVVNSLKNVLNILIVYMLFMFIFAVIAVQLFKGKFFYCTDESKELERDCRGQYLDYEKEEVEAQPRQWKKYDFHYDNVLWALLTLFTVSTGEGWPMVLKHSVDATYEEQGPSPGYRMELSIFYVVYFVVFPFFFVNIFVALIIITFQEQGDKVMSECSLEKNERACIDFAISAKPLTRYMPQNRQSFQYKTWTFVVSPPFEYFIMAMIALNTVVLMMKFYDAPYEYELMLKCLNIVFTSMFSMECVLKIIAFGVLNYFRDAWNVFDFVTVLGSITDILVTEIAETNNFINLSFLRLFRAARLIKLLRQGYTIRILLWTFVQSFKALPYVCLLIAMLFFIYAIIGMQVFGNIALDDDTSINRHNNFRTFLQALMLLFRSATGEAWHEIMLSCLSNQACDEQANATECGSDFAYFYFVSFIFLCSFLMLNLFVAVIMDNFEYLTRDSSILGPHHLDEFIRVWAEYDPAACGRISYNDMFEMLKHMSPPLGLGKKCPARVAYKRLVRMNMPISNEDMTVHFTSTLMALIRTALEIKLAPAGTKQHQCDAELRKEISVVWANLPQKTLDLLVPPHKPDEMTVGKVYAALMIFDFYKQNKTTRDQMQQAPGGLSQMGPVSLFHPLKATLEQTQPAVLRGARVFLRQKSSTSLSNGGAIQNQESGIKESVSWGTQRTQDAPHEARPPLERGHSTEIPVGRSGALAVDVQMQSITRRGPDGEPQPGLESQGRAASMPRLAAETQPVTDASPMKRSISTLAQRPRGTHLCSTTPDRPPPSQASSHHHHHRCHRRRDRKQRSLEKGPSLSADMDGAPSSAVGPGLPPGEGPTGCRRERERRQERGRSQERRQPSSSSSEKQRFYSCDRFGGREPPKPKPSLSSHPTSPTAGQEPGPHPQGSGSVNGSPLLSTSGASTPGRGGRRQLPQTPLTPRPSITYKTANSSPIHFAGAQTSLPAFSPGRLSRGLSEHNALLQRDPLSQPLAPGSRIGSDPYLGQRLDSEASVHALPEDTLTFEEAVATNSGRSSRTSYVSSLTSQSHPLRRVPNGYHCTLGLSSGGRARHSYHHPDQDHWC

COCC(=O)N(Cc1nc2sc(C)c(C)c2c(=O)[nH]1)C1CCCCC1
inhibition: 4.2% (inactive)

N#Cc1c(N)sc2c1CCN(CCc1ccccc1)C2
inhibition: 3.3% (inactive)

Cc1ccc(-n2nnnc2SCc2nc3sc(C)c(C)c3c(=O)[nH]2)cc1
inhibition: 12% (inactive)

Cc1ccc2c(CN3CCN(Cc4ccccc4)CC3)cc(=O)oc2c1C
inhibition: 6.6% (inactive)

COc1ccc(N=C2NC(=O)/C(=C\c3ccco3)S2)cc1
inhibition: 81.2% (active)

COc1ccc(N2C(=O)NC(=O)C2=O)cc1
inhibition: -3.9% (inactive)

O=C(COC(=O)c1ccc(NS(=O)(=O)c2cccs2)cc1)NCC1CCCO1 (stereo not drawn)
inhibition: -3% (inactive)

C=CCn1c(=NC(=O)c2cc(Cl)sc2Cl)sc2cc(S(N)(=O)=O)ccc21
inhibition: 27.4% (inactive)

Cc1ccc(C(=O)Nc2ncc([N+](=O)[O-])s2)cc1
inhibition: 11.7% (inactive)

CSc1ccccc1OCc1cc(C(=O)NCc2cnc(C)cn2)no1
inhibition: 5.6% (inactive)

CCOC(=O)c1[nH]c2ccccc2c1CCCN1C(=O)c2ccccc2C1=O
inhibition: -6.7% (inactive)

COc1ccccc1OCC(=O)N/N=C/C=C/c1ccc([N+](=O)[O-])o1
inhibition: 54.5% (active)

CCOc1ccc(N2C(=O)CN(C)C2=S)cc1
inhibition: -2% (inactive)

CC1CN=C(Nc2cccc(S(=O)(=O)N(C)C)c2)S1 (stereo not drawn)
inhibition: -0.9% (inactive)

CCCCNc1nc2ccccc2nc1Cl
inhibition: 4.6% (inactive)

CN(C(=S)Nc1ccc(Oc2ccccc2)cc1)c1ccc(O)cc1
inhibition: 11% (inactive)

COc1ccc(-c2cc(-c3ccco3)[nH]c(=O)c2C#N)cc1OC
inhibition: 0.3% (inactive)

COc1cc2c(cc1NC(=S)NC(=O)/C=C/c1ccco1)oc1ccccc12
inhibition: 53.2% (active)

CN1CCN(c2ccccc2NC(=O)c2cccc(OCc3ccccc3)c2)CC1
inhibition: 19% (inactive)

Clc1cccc(Cl)c1CNc1ccc(N2CCCC2)cc1
inhibition: 31.8% (inactive)

O=C1/C(=C/c2cccc(Br)c2)SC(=S)N1/N=C/c1cc([N+](=O)[O-])ccc1O
inhibition: -2.1% (inactive)

O=C(N/N=C/c1ccc[nH]1)c1ccc(O)cc1
inhibition: 38.2% (inactive)

CN(CCN1CCc2ccccc2C1)Cc1nc(-c2ccc3c(c2)OCO3)no1
inhibition: 2.5% (inactive)

Cn1nc(C(F)(F)F)c(-c2ccc(Br)cc2)c1NC(=O)c1nccnc1C(=O)O
inhibition: 0.4% (inactive)

O=c1cc2oc3cc(O)c(O)cc3c(-c3ccccc3O)c-2cc1O
inhibition: 68.3% (active)

CCOC(=O)c1sc2nc3c(SCC(=O)O)cc(C(=O)c4ccccc4O)cn3c(=O)c2c1C
inhibition: 53.3% (active)

CCCN1C(=O)/C(=C\C=C2/Sc3ccccc3N2CCO)SC1=S
inhibition: 26.3% (inactive)

CC1=CC(=O)c2c(O)ccc(O)c2C1=O
inhibition: 85.1% (active)

O=C(O)C1CCC(N2C(=O)C3CCCCC3C2=O)CC1 (stereo not drawn)
inhibition: -2.9% (inactive)

OC[C@@H]1CCCN1Cc1cn(-c2ccccc2)nc1-c1ccc2c(c1)OCO2
inhibition: 8.1% (inactive)

Cc1nn(C)c(C)c1CS(=O)(=O)c1ccccc1
inhibition: -4% (inactive)

COc1ccc(C2=CC(c3c(C)nn(-c4ccccc4)c3Cl)n3nnnc3N2)cc1OC (stereo not drawn)
inhibition: 24.3% (inactive)

CC(=O)c1ccc(N2CCN(C(=O)c3ccc(Cl)c(NC4=NC5CS(=O)(=O)CC5S4)c3)CC2)cc1 (stereo not drawn)
inhibition: 3.4% (inactive)

Cc1ccccc1OCC(=O)N/N=C/c1ccc([N+](=O)[O-])o1
inhibition: 6.4% (inactive)

Cc1cccc(OCC(=O)N/N=C/C=C/c2ccco2)c1
inhibition: 59.6% (inactive)
inhibition (measured here: average of repeat tests): 16%

O=C(NCCN1CCOCC1)/C(=C\c1ccccc1Cl)NC(=O)c1ccccc1
inhibition: 9.8% (inactive)

O=C(NC1=C(Nc2ccc(Cl)cc2)C(=O)c2ccccc2C1=O)c1ccccc1
inhibition: -10.9% (inactive)

N#Cc1ccc(N=c2ssnc2Cl)cc1
inhibition: 44.2% (inactive)

CN(C)C=Nc1c(Br)cc(Br)c2nonc12
inhibition: 19.7% (inactive)

CN(C)S(=O)(=O)c1cccc(NC(=S)Nc2cccc3cnccc23)c1
inhibition: 51.6% (active)

O=C(OCc1cc(=O)n2c(n1)sc1ccccc12)c1ccc(O)cc1
inhibition: 30.3% (inactive)

CC(c1nnc(SCC(=O)Nc2cccnc2Cl)n1Cc1ccccc1)N(C)C (stereo not drawn)
inhibition: 1% (inactive)

CCc1nnc(N/N=C/c2c(C)[nH]c3ccccc23)n1N
inhibition: 55.5% (active)

CCCOC(=O)/C(=C\C=C\c1ccco1)NC(=O)c1ccccc1
inhibition: 66.6% (active)

COCCSc1nnc(NC(=O)c2ccc3c(c2)OCO3)s1
inhibition: 3.7% (inactive)

Cc1ccc(C(=O)NCCc2nnc3ccc(NCc4ccc5c(c4)OCO5)nn23)cc1
inhibition: -1.4% (inactive)

CC(=O)Nc1ccc2c(c1)nc1n2CCN(C2CCCCC2)C1
inhibition: 30.1% (inactive)

From PubChem BioAssay AID2073 (Sanford-Burnham Center for Chemical Genomics, 2009)
